The values that follow come from PubChem BioAssay.

The target in the assay is Pantothenate synthetase (Mycobacterium tuberculosis (strain ATCC 25618 / H37Rv)) (UniProt P9WIL5). Put plainly: Recombinant Mtb pantothenate synthetase (PanC) inhibitors, coupled enzyme, confirmatory (AID 375).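 Further: 0% = full reaction with vehicle and 100% = no enzyme background.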 As to conditions: coupled enzyme assay; at 10 µM, active compounds read high.

A number with no mark means an inactive call. How the calls were made is not given here.

Pantothenate synthetase (Mycobacterium tuberculosis (strain ATCC 25618 / H37Rv)), sequence (P9WIL5 whole entry, looked up): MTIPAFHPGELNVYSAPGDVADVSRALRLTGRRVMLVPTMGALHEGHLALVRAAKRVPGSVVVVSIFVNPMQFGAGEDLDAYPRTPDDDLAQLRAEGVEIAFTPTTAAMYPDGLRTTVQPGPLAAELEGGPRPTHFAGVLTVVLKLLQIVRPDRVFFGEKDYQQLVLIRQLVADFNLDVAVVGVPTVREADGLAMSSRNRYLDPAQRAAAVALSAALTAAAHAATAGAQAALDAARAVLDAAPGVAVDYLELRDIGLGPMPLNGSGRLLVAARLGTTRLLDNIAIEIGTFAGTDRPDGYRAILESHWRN

As for `CC(C)OC(=O)c1cc(=O)[nH]c2ccccc12`, the inhibition (as a rule, the share of the control response that was lost under treatment) is 0%.
As for `CS(=O)(=O)Nc1ccccc1C(=O)O`, the figure is 0%.
As for `CC(OC(=O)C1CC=CCC1C(N)=O)C(Cl)=C(Cl)Cl` (stereo not drawn), the figure is 0%; as for `CS(=O)(=O)N1CCN(CC2CC3C=CC2C3)CC1` (stereo not drawn), 8%.
As for `COc1ccccc1NS(=O)(=O)c1ccc(OC)c(OC)c1`, the figure is 8%; as for `CCCCOc1ccc(C(=O)Nc2ccc(N3CCN(C(C)=O)CC3)cc2)cc1`, 0%; as for `CC(=O)c1ccccc1OCCn1nnc(-c2ccc(C)cc2)n1`, 0%.
Turning to `CC(=O)NC(Cc1ccc(C)cc1)C(=O)NC1CCN(C(=O)c2cnccn2)CC1` (stereo not drawn), the inhibition was 0%.
The value for `COc1ccccc1N1CCN(C(=O)c2ccc(S(=O)(=O)N3CCCCCC3)cc2)CC1` was 2%; that for `COc1ccc(C2=NO[C@@H]3C(=O)N(c4cccc(C)c4C)C(=O)[C@H]23)cc1OC` was 1%; that for `CCCc1cc(C(=O)Nc2ccc(C(C)=O)cc2)no1` was 0%.
As for `Cc1cc(NS(=O)(=O)c2ccc(NC(=O)C(C)N3C(=O)c4ccccc4C3=O)cc2)nc(C)n1` (stereo not drawn), the figure is 1%; as for `COCc1cc(=O)[nH]c(Nc2nc3ccccc3o2)n1`, 0%.
Consider `O=C(NCCN1CCOCC1)c1ccc(CS(=O)(=O)Cc2ccccc2F)o1`, for which the inhibition is 2%.
As for `Cn1cnc2c1c(=O)[nH]c(=O)n2C`, the figure is 0%.
For the compound `O=C(CCSc1nccn1Cc1ccccc1)N1CCOCC1`, the inhibition is 0%.
As for `CCN(CC)C(=O)c1ccc(NS(=O)(=O)c2ccccc2)cc1`, the figure is 0%.
As for `COc1ccccc1OCC(=O)NCC1CCCCC1`, the figure is 0%; as for `COc1cc(C(=O)N2CCN(c3cc(Cl)ccc3Cl)CC2)cc(OC)c1OC`, 1%; as for `O=C(NCc1cccs1)C(Cc1ccccc1)n1cccc1` (stereo not drawn), 0%.
The value for `CCOc1ccc(N(C(C)=O)C2C=CS(=O)(=O)C2)cc1` (stereo not drawn) was 0%; that for `OC(CCN1CCOCC1)(c1ccc(Cl)cc1)C1CCCCC1` (stereo not drawn) was 0%.
With `CC(NS(=O)(=O)c1ccc(F)cc1)C(c1cccs1)N1CCN(C)CC1` (stereo not drawn), the inhibition is 0%.
As for `Cc1csc2nc(CSc3nc4ccccc4o3)c(Br)n12`, the figure is 0%; as for `O=C(CN1C(=O)CC(c2ccccc2)=Nc2ccccc21)NCc1ccco1`, 0%.
As for `O=S(NCc1ccco1)C12CC3CC(CC(C3)C1)C2` (stereo not drawn), the figure is 0%.
The value for `CCCNS(=O)(=O)c1ccc(C(=O)NCC2CCCO2)cc1` (stereo not drawn) was 0%; that for `CCOC(=O)c1ccc(NC(=O)CCNc2c(N3CCCC3)c(=O)c2=O)cc1` was 0%.
Turning to `COc1ccc2nc(NC(=O)C(NS(=O)(=O)c3cccs3)C(C)C)sc2c1` (stereo not drawn), the inhibition is 0%.
The value for `Cc1cccc(OCC(=O)Nc2cc(C)ccc2O)c1` was 0%.
The value for `CN(C)c1ccc(CNCCC2(O)CCOC(C)(C)C2)cc1` (stereo not drawn) was 2%.
Consider `CCOc1nc(-c2ccccc2)ccc1-c1noc(-c2ccc(OC)c(OC)c2)n1`, for which the inhibition is 4%.
As for `CCOC(=O)C1CCN(C(C)=C2C(=O)c3ccccc3C2=O)CC1`, the figure is 2%.
As for `Cc1cccc(NC(=O)Nc2cccc(C#N)c2)n1`, the figure is 1%; as for `O=C(Nc1cccc(C(F)(F)F)c1)c1ccco1`, 0%.
The value for `CCOc1cc(/C=N/n2cnnc2)cc(Br)c1O` was 0%; that for `COc1ccccc1NC(=O)NC(N)=O` was 0%.
For the compound `CC(NO)C(C)(C)NO` (stereo not drawn), the inhibition is 8%.
As for `C=CCn1c(SCC(=O)O)nnc1-c1cccc(Cl)c1`, the inhibition was 0%.
The value for `CCOC(=O)c1ccc(COC(=O)c2cc3ccccc3oc2=O)o1` was 0%; that for `CCOC(=O)C1CCN(C(=O)c2ccc(OC)cc2OC)CC1` was 2%.
For `COc1ccc(C(=O)CSc2nc(C)cc(=O)[nH]2)cc1`, the inhibition was 0%.
As for `O=S(=O)(c1ccc(OCC(O)CN2CCC(Cc3ccccc3)CC2)cc1)N1CCOCC1` (stereo not drawn), the figure is 1%.
The value for `COc1ccc(CC(=O)OCc2nnc(C3COc4ccccc4O3)o2)cc1OC` (stereo not drawn) was 0%; that for `C=CCN1C(=O)CS/C1=N/c1nccs1` was 0%.
As to `COc1ccc(C2C3=C(CCCC3=O)Nc3nc(SCc4ccccc4)nn32)cc1OC` (stereo not drawn), the inhibition is 0%.
The value for `CCCc1cc(=O)[nH]c(/N=C(\N)Nc2ccccc2)n1` was 6%; that for `O=C(NCCC1=CCCCC1)C1CC(=O)N(C2CCCCCC2)C1` (stereo not drawn) was 2%.
As for `O=C(C1CCCN(S(=O)(=O)c2cnc[nH]2)C1)N1CC(=O)N(CCc2ccccc2)C(=O)C1` (stereo not drawn), the figure is 0%.
As for `COc1ccc(C(=O)NCc2nc3ccccc3[nH]2)cc1OC`, the figure is 5%.
In the case of `N#CCSCC(=O)Nc1ccc(F)cc1`, the inhibition was 0%.
The value for `O=C(CCn1c(=O)oc2ccccc21)NCCN1CCOCC1` was 4%; that for `Cc1ccc(-n2nc(-c3cccs3)cc2C(=O)NCC2CCCO2)c(C)c1` (stereo not drawn) was 0%.
In the case of `CN(C)c1nc(Nc2ccc(Cl)cc2)nc(OCC#N)n1`, the inhibition was 6%.
As for `COc1ccc(N2CCN(c3ccc(N)cc3C#N)CC2)cc1`, the figure is 7%; as for `O=C(COC(=O)c1cc(S(=O)(=O)N2CCOCC2)ccc1O)NCC1CCCO1` (stereo not drawn), 15%; as for `COc1cc2[nH]c3c(=O)n(CCN(C(C)C)C(C)C)cnc3c2cc1OC`, 10%.
As for `NC(Cc1ccc(Oc2ccc(O)cc2)cc1)C(=O)O` (stereo not drawn), the figure is 0%.
With `CC(=O)Nc1cc2c(nc1C)nc(C)n2Cc1ccc(Br)cc1`, the inhibition was 0%.
Turning to `CCCCOc1cc(=O)[nH]c(=O)[nH]1`, the inhibition is 4%.
Take `O=C(CCCCn1c(=O)[nH]c2ccsc2c1=O)NCc1cccnc1`: the inhibition is 5%.
The value for `COc1ccc2c(c1)CCc1c(C(=O)NCc3cccnc3)noc1-2` was 0%; that for `CCCCNc1cc(C)oc(=O)c1C(C)=O` was 4%.
On to `CCn1c(Cc2ccc(OC)cc2)nnc1SCC(=O)Nc1cccc(C(=O)OC)c1`, for which the inhibition was 5%.
As for `CC(NS(=O)(=O)c1ccc(OCC(=O)N2CCOCC2)c(Cl)c1)c1ccccc1` (stereo not drawn), the figure is 1%.
As for `O=C(CN1C(=O)c2ccccc2C1=O)Nc1ccccc1C(=O)N1CCCC1`, the figure is 1%; as for `Cc1ccc(-n2nnnc2SCC(=O)N2CCN(C(=O)c3ccco3)CC2)c(C)c1`, 0%; as for `Cc1cc(=O)[nH]c(SCC(=O)NCc2ccco2)n1`, 0%.
As for `C=CCn1c(SCn2nnc3ccccc3c2=O)nnc1-c1ccc(Br)cc1`, the figure is 2%; as for `O=P(CCNCc1ccco1)(c1ccccc1)c1ccccc1`, 0%.
In the case of `O=C1CC(c2ccccc2)CC(O)=C1C=NCCN1CCOCC1` (stereo not drawn), the inhibition was 5%.
The value for `Nc1ccc(S(=O)(=O)NC(=O)c2ccccc2)cc1` was 0%; that for `CCOC(=O)CSc1nc2ccccc2c(=O)n1NC(=O)c1ccccc1` was 1%.
